The values below come from PubChem BioAssay (NCATS).

Records with an inconclusive call do not appear. A number with no mark means an inactive call. Calls of active or inactive are those of the source. Calls follow the shape of the dose curve; as a rule, active = well fitted inhibition curve with a large enough effect; inconclusive = small, poorly fitted or top-dose-only effect; inactive = flat fitted curve, though single readings scatter.

Holding throughout (experiment): Cytotoxic Profiling of Annotated Libraries Using Quantitative High-Throughput Screening (AID 1296008); also: nearly all actives have a fitted effect of over 60% in size
Common to all, as to conditions: Five cell lines viability, CellTiter-Glo ATP luminescence, 48-72 h; max response: stronger effect = lower value
(In ATP-based viability assays light output follows the ATP content of the culture.)

For one assay, the system named is CRL-7250. The procedure, abridged:
(§1)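 Cytotoxicity was measured as CellTiter-Glo ATP luminescence, read after 10 min at room temperature. Compound treatment of the cells lasted 48 or 72 hr at 37 degrees Celsius in a qHTS format.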

The subject of a further assay is HEK293. In short, it runs like this: as §1
In another assay the test system is HaCat. In short, it runs like this: as §1
A further assay deals with KB-3-1. In short, it runs like this:
as §1

For the next assay, the system named is NIH3T3. In short, it runs like this: as §1
% is scaled to controls: 0 for no effect and ±100 for the full control effect; potency is read from the fitted curve at half-maximal effect.

Turning to `C/C1=C\CCC2=C[C@@H](OC2=O)c2c(C)coc2C1`, the max response was 1.59% with CRL-7250; -3.99% with HEK293; -3.91% with HaCat; 2.55% in the assay with KB-3-1; -21.8% in the assay with NIH3T3.
On to `CC(=O)c1c(O)cc(O[C@@H]2O[C@H](CO)[C@@H](O)[C@H](O)[C@H]2O)cc1O`, for which the max response is -2.16% with CRL-7250, 1.76% with HEK293, -1.69% with HaCat and 1.77% in the assay with NIH3T3. The outcome with KB-3-1 was inactive.
On to `CC(C)(C)C(=O)CN1C(=O)[C@H](NC(=O)Nc2cccc(C(=O)O)c2)CN(C2CCCCC2)c2ccccc21`, for which the max response was 1.1% with CRL-7250, 1.37% in the assay with HEK293, -3.07% in the assay with HaCat and 1.3% in the assay with NIH3T3. For the same compound, the compound was classed as inactive in the assay on KB-3-1.
Turning to `C=CC(=O)Nc1cc(Nc2nccc(-c3c[nH]c4ccccc34)n2)c(OC)cc1N(C)CCN(C)C`, the Potency was 18.4 µM (active) in the assay on CRL-7250; 5.17 µM (active) in the assay on HEK293; 36.6 nM (active) with HaCat; 8.2 µM (active) in the assay on KB-3-1; 14.6 µM (active) in the assay on NIH3T3.
Consider `COC(=O)C1(C)CCC2(C(=O)O)CCC3(C)C(=CCC4C5(C)CC(O)C(OC6OCC(O)C(O)C6O)C(C)(CO)C5CCC43C)C2C1` (stereo not given), for which the max response in the assay with CRL-7250 is 3.48%; in the assay on HEK293, 0.887%; with HaCat it was -27.2%; in the assay on KB-3-1, 9.85%; with NIH3T3, -9.3%.
The matching figures for `C=C[C@@](C)(O)CC/C=C(\C)C(=O)O[C@@H]1[C@@H]2O[C@]2(C)[C@H]2[C@H](O[C@@H]3O[C@H](CO)[C@@H](O)[C@H](O)[C@H]3O)OC=C[C@@]12O`: -6.64%, 0.966%, -5.52%, -1.11% and 1.5%.
Consider `CCn1cc(NC(=S)Nc2cc(Cl)ccc2OC)c(C(N)=O)n1`, for which the max response in the assay on CRL-7250 was -6.99%; in the assay with HEK293, -2.95%; with HaCat, -0.793%; in the assay on NIH3T3 it was -1.95%. For the same compound, in the assay on KB-3-1, the outcome was inactive.
The matching figures for `CC1C(OC(=O)c2ccccc2)C(O)C2C(C(=O)O)=COC(OC3OC(CO)C(O)C(O)C3O)C12` (stereo not given): 3.33%, -0.0764%, -2.92%, 4.34% and “inactive”.
Consider `CC(C)(C)NC(=O)[C@@H](c1cccnc1)N(C(=O)c1ccco1)c1ccc(C(C)(C)C)cc1`, for which the max response was 4.34% with CRL-7250, -16.3% in the assay on HEK293, -16.4% with HaCat and 4.2% with NIH3T3. In addition, in the assay with KB-3-1, the result was inactive.
For the compound `COc1c2c(c(C)c3c1C(=O)OC3)OC1(C)CC(O)C34OC(OC)(CC(OC(C)=O)C3(C)C1C2)OC4(C)C` (stereo not given), the result in the assay on CRL-7250 and in the assay on HaCat was inactive. Also, the max response was -22.1% in the assay on HEK293, 1.81% in the assay with KB-3-1 and -0.676% in the assay on NIH3T3.
As for `CC1(C)CC2C(C1)C(C)(O)C13CC1(COC3=O)C2O` (stereo not given), the max response was -28% in the assay with CRL-7250; -10.5% with HEK293; -11.6% in the assay on HaCat; -11% in the assay with KB-3-1; -6.54% in the assay on NIH3T3.
As to `Cc1c(C(=O)N2CCOc3ccc(-c4ccc(N)nc4)cc3C2)ccc(S(C)(=O)=O)c1F`, the Potency with CRL-7250 was 4.61 µM (active); with HEK293, 5.8 µM (active); with KB-3-1, 7.31 µM (active); with NIH3T3, 11.6 µM (active). Also, the max response in the assay on HaCat is 2.5%.
On to `O=C(O)COCCN1CCN([C@H](c2ccccc2)c2ccc(Cl)cc2)CC1`, for which the max response in the assay with CRL-7250 is 2.26%; with HEK293, -2.41%; in the assay with HaCat it was -30.6%; in the assay with KB-3-1 it was 0.104%; with NIH3T3, 0.14%.
Take `OC/C=C/C=C/[C@H]1Cc2cc(O)cc(O)c2O1`: in the assay with CRL-7250, the result was inactive. Also, the max response in the assay with HEK293 is -7.6%; with HaCat it was -12.2%; in the assay on KB-3-1, 6.07%; in the assay with NIH3T3 it was 1.57%.
Consider `CC(C)C1=CC2C(CC[C@]2(C)O)[C@](C)(O)CC1` (stereo not given in full), for which the max response in the assay on CRL-7250 was -11.6%; in the assay on HEK293 it was -1.9%; in the assay with HaCat, 2.33%; in the assay with NIH3T3 it was 2.57%. For the same compound, the result with KB-3-1 was inactive.
In the case of `CC(=O)O[C@@H](CO[C@@H]1O[C@H](CO)[C@H](O)[C@H](O)[C@H]1O)[C@]1(C)C=C2CC[C@@H]3C(C)(C)[C@@H](O)CC[C@@]3(C)[C@@H]2CC1`, the max response with CRL-7250 is -3.06%; in the assay with HEK293, -1.31%; in the assay on HaCat, 2.2%; in the assay with KB-3-1, 2.92%; in the assay on NIH3T3, 4.41%.
For `COc1ccc(/C=C/C(=O)O[C@H]2[C@H](O[C@H]3[C@@H]4C=CO[C@@H](O[C@@H]5O[C@H](CO)[C@@H](O)[C@H](O)[C@H]5O)[C@@H]4[C@@]4(CO)O[C@@H]34)O[C@@H](C)[C@H](O)[C@H]2OC(C)=O)cc1`, the max response was 3.12% with CRL-7250; -1.88% in the assay on HEK293; 2.92% with HaCat; 4.98% in the assay on KB-3-1; -16.4% with NIH3T3.
Turning to `CCCC(=O)C1CCN(c2ncnc3c2CN(C(=O)c2ccc(-c4ccccc4)cc2)CC3)CC1`, the max response with CRL-7250 is -7.29%; in the assay on HaCat, -5.72%; in the assay with KB-3-1 it was -16.8%; with NIH3T3, -13.2%. Besides, in the assay on HEK293, the Potency was 18.4 µM (active).
